High-throughput results (PubChem)
This is a sample that favours compounds with a hit; in the whole collection about 2.1% have one here.
YB-1 expr inh: YB-1 expression inhibition; delta delta Cp (YB-1 minus CDIP) (concentration not given with the values); hit rate 0.37% among 30,000; U2OS, qRT-PCR YB-1 vs CDIP delta delta Cp, 16 h; hits give high values; zero = DMSO, each unit about twofold; AID 434959;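 active means delta delta Cp rounded down to an integer at or above 3, about 3 SD of DMSO wells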;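 further: higher means less YB-1 transcript or more CDIP transcript relative to DMSO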
U2OS ROS induce: raises reactive oxygen species in U2OS cancer cells; U2OS ROS induction, H2DCF-DA fluorescence; ROS induction (% of piperlongumine), % at 10 µM; hit rate 2% among 46,000; AID 624156; in the data active means ROS induction above about 79%, passing the limit was not always enough; inconclusive means no clear call, values can overlap the other calls;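 further: 0% = DMSO vehicle median and 100% = reference compound median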
An asterisk follows results filed as active; ? = inconclusive; / = no result shown.

SMILES	YB-1 expr inh	U2OS ROS induce
C[C@@H]1CCCCO[C@H](CN(C)C(=O)CCCN(C)C)[C@@H](C)CN([C@H](C)CO)C(=O)c2cc(NC(=O)NC3CCCCC3)ccc2O1	-0.0238	22.0
Cc1cccc(N2CCN(CCNC(=O)c3ccc4nc(N5CCOCC5)sc4c3)CC2)c1C	/	0.2
CCn1c(C(=O)NCCc2ccccc2)cc2oc3ccccc3c21	/	0.7
C[C@@H]1CN([C@@H](C)CO)C(=O)Cc2cc(NS(=O)(=O)c3ccc(F)cc3)ccc2O[C@@H]1CN(C)Cc1ccc(C(F)(F)F)cc1	0.017	27.5
COc1ccc(CCC(=O)Nc2n[nH]c3nc4cc(OC)ccc4cc23)cc1	/	-5.0
COc1ccc2c(c1)OC/C(=C\c1ccc(OC)c(O)c1)C2=O	-0.0554	70.3
C[C@@H]1CN([C@H](C)CO)C(=O)Cc2cc(NC(=O)CCN3CCOCC3)ccc2O[C@@H]1CN(C)C	-0.212	125.6*
COc1ccc(C(=O)NCc2cccnc2)cc1C(=O)NCc1cccnc1	-0.0974	-3.1
C/C(=N\N)c1c(C)cc(C)[nH]c1=O	/	-5.9
C[C@H](CO)N1C[C@H](C)[C@H](CN(C)C(=O)Nc2cccc3ccccc23)Oc2ncc(-c3cccc(C(F)(F)F)c3)cc2C1=O	0.472	108.7*
CCc1ccc(NC(=O)Cn2cnc3c(cnn3-c3ccccc3)c2=O)cc1	/	-3.5
N#Cc1c(N)nc(SCC(=O)c2ccc3ccccc3c2)c(C#N)c1-c1cccc(F)c1	/	22.9
C[C@H](CO)N1C[C@H](C)[C@H](CN(C)C(=O)Nc2ccc(F)cc2)Oc2ncc(-c3cccc(C(F)(F)F)c3)cc2C1=O	0.0571	91.4*
COc1cc2c(cc1OC)CN(C(=O)[C@H]1[C@@H]3C(=O)O[C@@H](c4ccccc4)[C@@H](c4ccccc4)N3[C@@H](c3ccccc3OCCO)[C@]13C(=O)Nc1ccc(C#CC4=CCCCC4)cc13)CC2	-0.259	86.7*
C=C(CO)C(=O)O[C@H]1C[C@H]2C(=C)C[C@H](OC(=O)C(=C)CO)[C@H]3C(=C)C(=O)O[C@@H]3[C@H]2C1=C	0.45	115.3*
Cc1cc(C(=O)Nc2cccc3c2O[C@H](CN(C)Cc2ccc(-c4ccccc4)cc2)[C@H](C)CN([C@H](C)CO)C3=O)n(C)n1	-0.133	15.7
C[C@H]1CC[C@@H]2[C@@H](C(=O)c3c(O)c([C@]4(O)CC[C@@H](O)[C@H]5O[C@H]54)c[nH]c3=O)[C@@H](C)C=C[C@H]2C1	-0.357	-3.7
Cc1cc(C)c2c(=O)n(CC(=O)NCCc3ccc(Cl)cc3)sc2n1	/	-7.9
CC(C)(C)C1CCc2c(sc3nc(-c4cccs4)oc(=O)c23)C1 (stereo unspecified)	-0.244	10.5
Cc1ccc(S(=O)(=O)Nc2ccc3c(c2)C(=O)N([C@@H](C)CO)C[C@H](C)[C@H](CN(C)C(=O)Nc2ccccc2)O3)cc1	-0.341	1.5
CCCCc1c(C)c(C#N)c2nc3ccccc3n2c1NCCN1CCOCC1	/	95.7*
C=CCN1C(=O)[C@]2(O[C@H](CCn3cc(CCO)nn3)[C@@H]([Si](C)(C)c3ccc(OC)cc3)[C@@H]2C)c2cc(N3C(=O)c4cccc5cccc3c45)ccc21	-0.173	96.5*
Cn1c(-c2nonc2NC(=O)c2ccccc2Br)nc2ccccc21	/	101.9*
O=c1cc(-c2ccccc2)nc(SCCOc2ccccc2F)[nH]1	/	-3.4
CCOC(=O)c1cnc(-c2ccccc2)nc1NCc1ccccc1	/	18.3
SMILES	YB-1 expr inh	U2OS ROS induce
CS(=O)(=O)N1CCN(c2cccc(Cl)c2)CC1	/	9.4
COc1ccc(C#Cc2ccc3c(c2)[C@]2(C(=O)N3)[C@H](c3ccccc3OCCO)N3[C@H](c4ccccc4)[C@H](c4ccccc4)OC(=O)[C@H]3[C@@H]2C(=O)N2CCc3cc(OC)c(OC)cc3C2)cc1	-0.178	63.7
COc1ccc(OC)c2c1CC(C)(C)n1c(-c3ccc(Cl)cc3)nnc1-2	/	-4.5
COC(=O)c1ccc(Oc2nc(Nc3ccccc3F)nc(N3CCCCC3C)n2)cc1 (stereo unspecified)	/	9.6
O=C(O)CCc1nc2ncccc2c(=O)n1Cc1ccc(F)cc1	/	1.4
C[C@@H]1CCCCO[C@@H](CN(C)C(=O)c2ccccc2)[C@@H](C)CN([C@H](C)CO)C(=O)c2cc(NS(=O)(=O)c3cccs3)ccc2O1	0.216	5.0
CC(C)(c1ccccc1)c1ccc(OCC(=O)NC2CCCC2)cc1	/	0.6
CCn1nc(C)cc1C(=O)NN	/	-3.5
COCCOC(=O)N1C(=O)[C@@]2(c3cc(C#CCC(C(=O)OC)C(=O)OC)ccc31)[C@H](c1ccc(OCCO)cc1)N1[C@H](c3ccccc3)[C@H](c3ccccc3)OC(=O)[C@H]1[C@@H]2C(=O)N1CCN(c2ncccn2)CC1	0.114	112.0*
CC(C)OC(=O)CCN1C(=O)/C(=C/c2ccccc2)SC1=S	-0.0896	35.9
O=C1O[C@H](c2ccccc2)[C@H](c2ccccc2)N2[C@H]1[C@@H](C(=O)N1CCCCCCC1)[C@]1(C(=O)Nc3ccccc31)[C@H]2c1ccccc1OCCO	-0.387	48.3
Cc1oc(S(=O)(=O)N2CCCC2)cc1C(=O)NCc1ccc2c(c1)OCO2	/	-5.5
CC1=C(C)CC(C(=O)Nc2ccc(-n3cnnn3)c(C)c2)C(C(=O)O)C1 (stereo unspecified)	/	16.4
C[C@@H]1CN([C@H](C)CO)C(=O)Cc2cc(NC(=O)Cc3cn(C)c4ccccc34)ccc2O[C@@H]1CN(C)CC1CC1	-0.349	123.8*
Cc1ccc(SCc2cc(=O)[nH]c(Nc3nc(C)c4ccccc4n3)n2)cc1	/	-13.7
C[C@H](CO)N1C[C@H](C)[C@@H](CN(C)Cc2ccc(C(F)(F)F)cc2)Oc2ccc(NC(=O)Cc3cn(C)c4ccccc34)cc2C1=O	0.0358	108.8*
C[C@@H]1CN([C@H](C)CO)C(=O)c2cc(NS(C)(=O)=O)ccc2O[C@@H]1CN(C)S(=O)(=O)c1ccccc1	-0.15	101.6*
COc1ccc(C#Cc2ccc3c(c2)[C@]2(C(=O)N3)[C@H](c3ccc(OCCO)cc3)N3[C@H](c4ccccc4)[C@H](c4ccccc4)OC(=O)[C@H]3[C@@H]2C(=O)N2CCN(c3ncccn3)CC2)cc1	0.12	18.8
C[C@@H]1CN([C@@H](C)CO)C(=O)c2cccc(NC(=O)Nc3ccccc3)c2O[C@H]1CN(C)Cc1ccc(Oc2ccccc2)cc1	-0.209	105.3*
COc1ccc(NC(=O)Cc2nc(-c3ccc([N+](=O)[O-])cc3)cs2)cc1	/	94.2*
O=c1ccc2cc(S(=O)(=O)N3CCCCC3)ccc2[nH]1	/	-7.3
C[C@H](CO)N1C[C@H](C)[C@@H](CN(C)Cc2ccc(-c3ccccc3)cc2)Oc2ccc(N(C)C)cc2C1=O	0.122	93.5*
COc1ccc(S(=O)(=O)N(C)C[C@H]2Oc3ccc(N(C)C)cc3CC(=O)N([C@H](C)CO)C[C@H]2C)cc1	-0.251	-6.2
Cc1cc(C)cc(CC(c2nc3ccccc3[nH]2)C(C)c2nc3ccccc3[nH]2)c1 (stereo unspecified)	/	-7.0
COc1cc2c(cc1OC)CN(C(=O)[C@H]1[C@@H]3C(=O)O[C@@H](c4ccccc4)[C@@H](c4ccccc4)N3[C@@H](c3ccc(OCCO)cc3)[C@]13C(=O)Nc1ccc(C#CC4=CCCCC4)cc13)CC2	-0.498	61.0
C[C@H](CO)N1C[C@H](C)[C@H](CN(C)Cc2ccccc2)Oc2ncc(-c3cccc(C(F)(F)F)c3)cc2C1=O	0.145	41.9
CC(C)(C)c1[nH]nc2c1C(c1ccc(OC(=O)c3ccccc3Cl)cc1)C(C#N)=C(N)O2 (stereo unspecified)	/	-8.8
